Shown are actives, neighbours in structure and some others; about 19% of the full set was active somewhere.
HT1080 IDH1KD tx: kills HT-1080 cells with IDH1 knockdown; HT-1080 IDH1 knockdown viability, ATP luminescence, 48 h; Potency, µM (highest dose often 46.1 µM), without a hit: at the highest dose activity, negative = toxicity, hits mostly cytotoxic; 360,000 tested, 2% active;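 also: potency is read from the fitted curve at half-maximal effect; 0% = DMSO wells and -100% = cell-free medium wells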
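HT-1080-IDH1KD cells (IDH1 knocked down), 750/well in RPMI with 5% FBS, treated with compound 48 h at 37 degrees C. Viability by CellTiter-Glo luminescence, normalised to DMSO and no-cell wells; concentration-response curves classed.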
IL-1B inflam inh: blocks inflammasome-driven IL-1 beta release; 360,000 tested, 4.7% active; THP-1 LPS/ATP IL-1B secretion, AlphaLISA, 16 h; active compounds read low; activity change, % at 57.5 µM; in the data active = activity change below about -50%; inconclusive = mostly about -30% to -49%
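Secreted IL-1B measured by AlphaLISA bead assay after 16 h compound exposure of THP-1 cells; compounds (final up to 57.5 uM) added 1 h before LPS (250 ng/mL) and ATP (1.25 mM) stimulation; lower signal means less secretion.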
TDP1 cell noCPT: qHTS for Inhibitors of human tyrosyl-DNA phosphodiesterase 1 (TDP1): qHTS in cells in absence of CPT. DT40 Tdp1-/- hTDP1 cells, no CPT, ATP luminescence, 48 h. Potency, µM (series often up to 46.2 µM), for the others: at the highest dose activity change, negative = growth inhibition, hits mostly inhibitors. 420,000 tested, 15% active. AID 686978, 2013; also: potency is read from the fitted curve at half-maximal effect; nearly all actives have a fitted effect of over 55% in size
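Chicken DT40 Tdp1-/- cells stably complemented with human TDP1 were seeded at 400 cells/well with DMSO in place of 20 nM camptothecin. After compound pinning, cells grew at least 48 hr at 37 °C; viability read by CellTiter-Glo luminescence.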
HT1080-NT tox: kills 2HG-producing HT-1080-NT fibrosarcoma cells. HT-1080-NT fibrosarcoma viability, CellTiter-Glo ATP luminescence, 48 h. Potency, µM (top dose mostly 46.1 µM), without a hit: top-dose activity, negative = less viability, usual class: cytotoxic. 360,000 tested, 1.6% active. AID 686970;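 also: NT is the 2HG producing partner of a matched IDH1 knockdown line; potency is read from the fitted curve at half-maximal effect; 0% = DMSO-treated cells and -100% = media-only wells without cells; nearly all actives have a fitted effect of over 55% in size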
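HT-1080-NT; 750 cells/well; 5% FBS RPMI; 48 h compound, 37 degrees C; CellTiter-Glo luminescence; curve fitting and curve-class assignment.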
DT40 TDP1 CPT: DT40-hTDP1 cell growth loss with CPT. Potency, µM (doses to about 46.2 µM), for inactives: top-dose activity change, negative = growth inhibition, hits mostly inhibitors. AID 686979. chicken DT40 Tdp1-/-;hTDP1 cells + 20 nM CPT, ATP luminescence, 48 h. 420,000 tested, 12% active; also: potency is read from the fitted curve at half-maximal effect; nearly all actives have a fitted effect of over 55% in size
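Chicken DT40 Tdp1-/- cells complemented with human TDP1, 400 cells/well, exposed to compounds plus 20 nM camptothecin for at least 48 h at 37 C; viability read as ATP content by CellTiter-Glo luminescence.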
* hit, by the source's call; ! = repeats disagree; [ ] = remark or other dose. Unless noted, calls follow the shape of the dose curve; as a rule, active = well fitted curve in the direction sought with a large enough effect; inconclusive = small, poorly fitted or top-dose-only effect, or another doubt; inactive = no such curve, though single readings can be large; an effect the other way counts as inactive or inconclusive. Unless noted, % is scaled to controls: 0 for no effect and ±100 for the full control effect.

For CN1C(C(=O)N2CCC3(CC2)OCCO3)=CC(c2ccc(F)cc2)=NS1(=O)=O the results were HT1080 IDH1KD tx 5%, IL-1B inflam inh 0, TDP1 cell noCPT -17%, HT1080-NT tox 3% and DT40 TDP1 CPT -6%.
`COC(=O)C1=C(c2cccc(C#N)c2)C[C@@H]2CC[C@H]1N2C(=O)N1CCCC1` gave HT1080 IDH1KD tx 3%, IL-1B inflam inh 35, TDP1 cell noCPT 18µM*, HT1080-NT tox 1% and DT40 TDP1 CPT inconclusive.
Screening Cc1c(NC(=O)Nc2cccc(C(F)(F)F)c2)sc2nc3n(c(=O)c12)CCC(C)CC3 (configuration not stated) returned TDP1 cell noCPT 18µM* and DT40 TDP1 CPT 13µM*.
Screening COC(=O)C1=C(c2ccc(F)cc2OCc2ccccc2)C[C@@H]2CC[C@H]1N2C(=O)NCc1ccc2c(c1)OCO2 returned HT1080 IDH1KD tx inconclusive, IL-1B inflam inh inconclusive, TDP1 cell noCPT inconclusive, HT1080-NT tox -22% and DT40 TDP1 CPT inconclusive.
For NCCCCN=C(N)N the results were TDP1 cell noCPT 6.7µM*! and DT40 TDP1 CPT 8.4µM*!.
COC(=O)CSC1=NP(=S)(SCC(=O)OC)N2CCCC2=C1C#N (configuration not stated) was read as HT1080 IDH1KD tx 0%, IL-1B inflam inh -94*, TDP1 cell noCPT inconclusive, HT1080-NT tox 5% and DT40 TDP1 CPT -26%.
For Cc1ccnc(-n2c(-c3ccco3)nc3ccccc3c2=O)c1 the results were HT1080 IDH1KD tx 4%, IL-1B inflam inh -15, TDP1 cell noCPT -12%, HT1080-NT tox 5% and DT40 TDP1 CPT -15%.
For C=CCCC[C@@H]1OC(=O)CNC(=O)C([C@@H](C)CC)NC(=O)[C@@H]2CCCN2C(=O)C([C@@H](C)CC)OC(=O)[C@H](Cc2ccccc2)N(C)C(=O)[C@H](C(C)C)NC(=O)C1(C)C (some centres not stated) the results were HT1080 IDH1KD tx inconclusive, IL-1B inflam inh -52*, TDP1 cell noCPT 16µM*, HT1080-NT tox inconclusive and DT40 TDP1 CPT 13µM*.
Screening CCCN1CCC2(CC1)NC(CO)(CO)CO2 returned HT1080 IDH1KD tx 11%, IL-1B inflam inh 6, TDP1 cell noCPT 3%, HT1080-NT tox 19% and DT40 TDP1 CPT -19%.
CCOP(=O)(OCC)C(NC(=O)CN1C(=O)c2ccccc2S1(=O)=O)C(Cl)(Cl)Cl (configuration not stated) was read as HT1080 IDH1KD tx 13%, IL-1B inflam inh 35, TDP1 cell noCPT -2%, HT1080-NT tox 16% and DT40 TDP1 CPT 5%.
`COc1cc(CNCCc2c[nH]c3ccccc23)cc(OC)c1` gave HT1080 IDH1KD tx inconclusive, IL-1B inflam inh -80*, TDP1 cell noCPT 23µM*, HT1080-NT tox inconclusive and DT40 TDP1 CPT inconclusive.
`CCCNC(=O)N1[C@H]2CC[C@@H]1C(C(=O)OC)=C(c1ccc(Cl)c(C(F)(F)F)c1)C2` gave HT1080 IDH1KD tx -1%, IL-1B inflam inh -11, TDP1 cell noCPT 15µM*, HT1080-NT tox -2% and DT40 TDP1 CPT 16µM*.
CCn1ccnc1CN1CCCC(C(=O)c2cc(C)c(OC)c(C)c2)C1 (configuration not stated) was read as HT1080 IDH1KD tx 0%, IL-1B inflam inh -10, TDP1 cell noCPT 21µM*, HT1080-NT tox 0% and DT40 TDP1 CPT inconclusive.
`CC(=O)[C@H]1CC[C@H]2[C@@H]3CC[C@H]4C[C@](C)(O)CC[C@]4(C)[C@H]3CC[C@]12C` gave TDP1 cell noCPT -16% and DT40 TDP1 CPT 6%.
Cc1cc(-c2ccc(C)c(S(=O)(=O)N3CCOc4ccc(Cl)cc43)c2)on1 was read as TDP1 cell noCPT 13µM* and DT40 TDP1 CPT 21µM*.
Screening CCc1cc2c(cc1-c1csc(C/C(N)=N/O)n1)C(C)(C)CCC2(C)C returned HT1080 IDH1KD tx inconclusive, IL-1B inflam inh -19, TDP1 cell noCPT 18µM*, HT1080-NT tox inconclusive and DT40 TDP1 CPT inconclusive.
Screening c1ccc(N2CCN(c3ccccc3)CC2)cc1 returned TDP1 cell noCPT -16% and DT40 TDP1 CPT 10%.
Screening CC(=NCCCn1ccnc1)c1c(O)n(C)c(=O)n(C)c1=O returned HT1080 IDH1KD tx -6%, IL-1B inflam inh 83, TDP1 cell noCPT -15%, HT1080-NT tox 3%[9.24 µM] and DT40 TDP1 CPT -19%.
Screening CCC(C)n1c(O)c(/C=N/Nc2ccccc2)c(=O)[nH]c1=S (configuration not stated) returned HT1080 IDH1KD tx -4%, IL-1B inflam inh -3, TDP1 cell noCPT 10%, HT1080-NT tox inconclusive and DT40 TDP1 CPT -2%.
O=C1c2cccc3cc([N+](=O)[O-])cc(c23)C(=O)N1c1ccccc1O was read as HT1080 IDH1KD tx 3%, IL-1B inflam inh 18, TDP1 cell noCPT 16µM*, HT1080-NT tox -4% and DT40 TDP1 CPT 21µM*.
`C=C(C)[C@@]12OC3(c4ccccc4)O[C@@H]1C1[C@@H]4O[C@]4(CO)[C@@H](O)[C@]4(O)C(=O)C(C)=C[C@H]4[C@@]1(O3)[C@H](C)[C@H]2OC(=O)/C=C/C=C/c1ccccc1` (some centres not stated) gave HT1080 IDH1KD tx inconclusive, IL-1B inflam inh 97, TDP1 cell noCPT 3.3µM*, HT1080-NT tox inconclusive and DT40 TDP1 CPT 16µM*.
For C#CC[N+]1(C)[C@@H]2CC(OC(=O)C(CO)c3ccccc3)C[C@H]1C(O)C2 (some centres not stated) the results were HT1080 IDH1KD tx -1%, IL-1B inflam inh -16, TDP1 cell noCPT 10%, HT1080-NT tox -4% and DT40 TDP1 CPT 10%.
`CC(=O)Nc1cnc(-c2ccccc2O)cn1` gave HT1080 IDH1KD tx -11%, IL-1B inflam inh 24, TDP1 cell noCPT -21%, HT1080-NT tox inconclusive and DT40 TDP1 CPT inconclusive.
`CC(C)C(NC(=O)C(C(C)C)N(C)C)C(=O)N(C)C(C(=O)N1CCCC1C(=O)N1CCCC1C(=O)NCc1ccccc1)C(C)C` (configuration not stated) gave HT1080 IDH1KD tx inconclusive, IL-1B inflam inh 33, TDP1 cell noCPT 0.052µM*, HT1080-NT tox 0.21µM* and DT40 TDP1 CPT 0.033µM*.
For CN1C(=O)CN=C(c2ccc[nH]2)c2cc(Cl)ccc21 (tested in a mixture with another compound) the results were HT1080 IDH1KD tx -16%, IL-1B inflam inh -1, TDP1 cell noCPT 1.3µM*, HT1080-NT tox -14% and DT40 TDP1 CPT 1.6µM*.
`NC[C@H](CP(=O)(O)O)c1ccc(Cl)cc1` gave TDP1 cell noCPT 1% and DT40 TDP1 CPT 19%.
For COc1ccc(-c2nc3ccc(C(=O)N4CCC5(CC4)OCCO5)cc3nc2-c2ccc(OC)cc2)cc1 the results were HT1080 IDH1KD tx -1%, IL-1B inflam inh -5, TDP1 cell noCPT inconclusive, HT1080-NT tox -11% and DT40 TDP1 CPT inconclusive.
`COc1cc(/C=N/NP(=S)(c2ccccc2)c2ccccc2)ccc1O` gave HT1080 IDH1KD tx -25%, IL-1B inflam inh 60, TDP1 cell noCPT -1%, HT1080-NT tox -1% and DT40 TDP1 CPT -1%.

High-throughput results deposited in PubChem by National Center for Advancing Translational Sciences (NCATS).
